Rows were chosen to be rich in hits. Some 10% of all compounds tested hit in one or more screens of this group.
ALDH1A1 inh = qHTS Assay for Inhibitors of Aldehyde Dehydrogenase 1 (ALDH1A1). Aldehyde dehydrogenase 1A1 (Homo sapiens), P00352. Purified ALDH1A1, NADH fluorescence, propionaldehyde substrate. Potency, µM (doses to about 75.3 µM), for the others: at the top dose activity, negative = inhibition, usual class: inhibitors. actives 7.3% (n = 220,000). AID 1030, 2008;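 further: potency means the concentration at half of the fitted maximal effect; plate controls were no enzyme wells and a reference inhibitor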
Target sequence (P00352 whole entry, looked up): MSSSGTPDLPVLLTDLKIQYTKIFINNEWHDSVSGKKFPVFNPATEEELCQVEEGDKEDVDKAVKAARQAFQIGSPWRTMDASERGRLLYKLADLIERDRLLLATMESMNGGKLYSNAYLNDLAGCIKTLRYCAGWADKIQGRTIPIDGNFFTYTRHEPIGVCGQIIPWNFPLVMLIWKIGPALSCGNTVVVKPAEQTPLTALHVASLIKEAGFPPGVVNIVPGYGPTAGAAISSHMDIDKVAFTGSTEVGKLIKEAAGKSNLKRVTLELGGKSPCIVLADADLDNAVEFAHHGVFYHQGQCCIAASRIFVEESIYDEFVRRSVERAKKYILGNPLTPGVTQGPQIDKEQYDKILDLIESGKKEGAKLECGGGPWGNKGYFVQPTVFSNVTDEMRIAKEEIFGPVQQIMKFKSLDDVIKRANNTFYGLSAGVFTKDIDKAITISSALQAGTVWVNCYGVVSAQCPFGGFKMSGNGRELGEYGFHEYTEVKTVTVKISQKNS
IMPase cell inh = qHTS Assay for Identifying the Cell-Membrane Permeable IMPase Inhibitors. CHO-M1 cells, IP1 accumulation, HTRF TR-FRET ratio. Inositol monophosphatase 1 (Rattus norvegicus), P97697. inhibition (IP1 accumulation), % at 46.1 µM. 120,000 tested, under 10 active; active means well fitted curve in the direction sought with a large enough effect in the signal ratio, not every such curve was filed as active; inconclusive means small, poorly fitted or top-dose-only effect, or a change in a side signal; inactive means no such curve, though single readings can be large or run the other way; the % refers to the signal ratio;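 further: cells stimulated with carbachol in lithium chloride buffer; plate controls were DMSO basal wells for no effect and reference inhibitor wells for full effect; higher means more IMPase inhibition seen as more IP1 and lower FRET ratio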
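Carbachol-driven Gq signalling in CHO-M1 cells (2000/well) generates IP1. Compounds that block IMPase raise IP1 and so reduce the FRET signal from Eu-anti-IP1 and d2-IP1 after a 10 min room-temperature lysis.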
HPGD block = qHTS Assay for Inhibitors of HPGD (15-Hydroxyprostaglandin Dehydrogenase) | purified HPGD, NADH fluorescence kinetic, PGE2 substrate | actives 4.3% (n = 150,000) | Potency, µM, for the others: at the top dose activity change, negative = inhibition, actives largely listed as inhibitors | AID 894, 2007; further: potency means the concentration at half of the fitted maximal effect
Target sequence (P15428 whole entry, looked up): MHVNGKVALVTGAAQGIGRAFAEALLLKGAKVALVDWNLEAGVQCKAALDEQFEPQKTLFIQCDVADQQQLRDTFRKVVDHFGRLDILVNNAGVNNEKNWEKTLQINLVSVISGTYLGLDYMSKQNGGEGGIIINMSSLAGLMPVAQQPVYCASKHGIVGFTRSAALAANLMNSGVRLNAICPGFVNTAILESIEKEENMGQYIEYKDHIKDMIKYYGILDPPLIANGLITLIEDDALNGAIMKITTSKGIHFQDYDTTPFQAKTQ
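NADH formation kinetics: reaction with 30 uM PGE2 and 1 mM NAD+ (final), 20 nM enzyme, Tris-HCl pH 8 with Tween 20, after 15 min compound preincubation at room temperature. Fluorescence change, last versus first of five reads.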
Lamin A splicing = qHTS Assay for Modulators of Lamin A Splicing. actives 0.01% (n = 200,000). Potency, µM (highest dose often 46.1 µM), for the others: at the top dose ratio change, negative = inhibition, most hits filed as inhibitors. AID 1487, 2009. HeLa LMNA splicing GFP/RFP minigene ratio, 48 h; active means well fitted inhibition curve with a large enough effect in the signal ratio, with a control signal flat, not every such curve was filed as active; inconclusive means small, poorly fitted or top-dose-only effect, or effect the other way, or a change in a side signal; the % refers to the signal ratio; further: potency means the concentration at half of the fitted maximal effect
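Read-out is the ratio of GFP to DsRed2 object intensity, acquired by 488 nm laser-scanning cytometry on HeLa lamin A-EGFP minigene reporter cells. Compound incubation 48 hrs at 37 °C in Opti-MEM with 2% FBS; DMSO 0.5% final.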
PNC inhibitor = High Content Assay for Compounds that inhibit the Assembly of the Perinucleolar Compartment; PC3M PTB-GFP, PNC prevalence imaging, 16 h; hits give low values; activity change (PNC), negative = inhibition, % at 10 µM; actives 3.1% (n = 140,000);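 active means readout at or below -70, meaning at least 70% loss of cells showing the perinucleolar compartment, a nuclear body marking cancer cells; inconclusive means readout between -30 and a set limit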;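 further: plate controls were DMSO wells for no effect and camptothecin positive control wells for full effect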
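PC3M cells stably expressing PTB-GFP, 750–1000 cells/well, treated 16 h at 37 °C with compound (23 nl of library stock), in duplicate. After paraformaldehyde fixation and Hoechst stain, imaged at 20x; PNC prevalence scored by image analysis.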
KinaseGlo FLuc = Counterscreen for Luciferase (Kinase-Glo TM) Inhibition. Luciferin 4-monooxygenase (Photuris pensylvanica), Q27757. actives 0.28% (n = 200,000). Kinase-Glo luciferase, ATP luminescence, 8 min. Potency, µM (titrated, usually from 38.3 µM), inactives show at the top dose activity change, negative = inhibition, actives largely listed as inhibitors; active means well fitted inhibition curve with a large enough effect; inconclusive means small, poorly fitted or top-dose-only effect; further: potency means the concentration at half of the fitted maximal effect; nearly all actives have a fitted effect of over 60% in size
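Luminescence was the read-out, taken after 8-minute incubation at ambient temperature. Luciferase turned over luciferin with 10 uM ATP in imidazole pH 7.2 buffer containing KCl, MgCl2, Tween 20 and BSA.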
Numbers without * were called inactive; ? = inconclusive; nt = no result shown; [ ] = remark or other dose. Unless noted, the call rests on the fitted dose curve; in most records, active means well fitted inhibition curve with a large enough effect (not every such curve was filed as active); inconclusive means small, poorly fitted or top-dose-only effect, or another doubt; inactive means no such curve, though single readings can be large or run the other way. Unless noted, on the % scale 0 is the no-effect control and ±100 the full control effect.

SMILES	ALDH1A1 inh	IMPase cell inh	HPGD block	Lamin A splicing	PNC inhibitor	KinaseGlo FLuc
CCOC(=O)c1[nH]c2c(c1C)C(=O)CC(c1ccc(OCC)c(OC)c1)C2 (stereo not given)	0%	5	-3%	-4%	-6	-2%
Cc1ccc(NC(=S)c2nc3ccccc3[nH]2)c(C)c1	?	nt	32µM*	4%	15	-14%
C=CCc1cccc(C2C(C)CCC3C(=O)N4C(CCC(C)C4c4cccc(CC=C)c4)C(=O)N32)c1 (stereo not given)	6.3µM*	nt	nt	nt	nt	nt
CC(NC(=O)c1ccccc1NC(=O)c1ccncc1)c1ccccc1 (stereo not given)	28µM*	nt	nt	nt	nt	2%
CC(=O)c1sc(NC(=O)COc2ccc(Cl)cc2Cl)nc1C	11µM*	nt	nt	nt	nt	2%
CCOC(=O)C(C(=O)OCC)c1cc(Br)c2noc3c2c1C(=O)c1ccccc1-3	10µM*	7	?	?	-83*	-11%
O=C(CN1C(=O)C2C3C=CC(C3)C2C1=O)OCC(=O)c1ccccc1 (stereo not given)	0%	nt	25µM*	2%	5	-7%
O=C(COC(=O)Cn1cnc2ccccc21)NCCc1ccc(Cl)cc1	13µM*	2	-9%	3%	?	-4%
Cc1ccc(N2CC(C(=O)NCc3cccnc3)CC2=O)cc1 (stereo not given)	0%	4	-10%	-7%	-25	-1%
CC1CCN(C(=S)NCCc2ccccc2)CC1	-9%	-3	-3%	-1%	17	-2%
CCCN=C1N/C(=C\c2ccco2)C(=O)N1c1ccccc1	-10%	3	-8%	8%	?	1%
CCOC(=O)c1cc(C(=O)c2ccccc2O)cn2c(=O)c3c(C)c(C)sc3nc12	14µM*	nt	nt	-2%[46 µM]	nt	-1%
CCOc1cccc(C(=O)Nc2ccc(-c3nc4cc(C)cc(C)c4o3)cc2)c1	nt	-16	nt	nt	nt	nt
Cc1cc(N2CCN(C(=O)OC(C)(C)C)CC2)n2ncnc2n1	-14%	7	nt	-11%	-88*	nt
CCCC(=O)NC(=S)Nc1cccc(NC(=O)c2ccccc2)c1	?	nt	nt	nt	nt	-1%
CCC(Sc1nc2ccccc2c2nc(CCc3c(C)n[nH]c3C)nn12)C(=O)Nc1ccc(F)cc1 (stereo not given)	nt	nt	nt	12%[46 µM]	nt	nt
CC(C)[C@@H]1C(=O)N(S(C)(=O)=O)[C@H]2CCN(C(=O)/C=C\CN3CCCCC3)[C@@H]12	6%	12	5%	nt	nt	1%
Cc1noc(NS(=O)(=O)c2ccc(NC(=O)CSc3n[nH]c(-c4ccccc4)n3)cc2)c1C	-13%	14	4.5µM*	2%	-17	2%
C[C@@H](C[N+](C)(C)C)OC(N)=O	-13%[20.9 µM]	-11[20.6 µM]	0%	?	nt	-1%[17.1 µM]
Cc1csc(NC(=O)CSc2nnc(-c3ccc(S(=O)(=O)N4CCCC4)cc3)o2)n1	8%	0	-8%	9%	3	0%
CN(C)c1ccc(C=Nc2ccccc2C(N)=O)cc1	?	4	?	?	-9	-21%
CCCn1c(-c2ccc(F)cc2)nc2c(NCCCN3CCCCC3C)nc(C)nc21 (stereo not given)	?	nt	-26%	nt	nt	-2%
Cc1nc2sc3c(c2c(=O)n1NC(=O)CCBr)CCCC3	14µM*	nt	nt	nt	nt	-1%
COc1ccc(/C=C2/SC(=S)N(n3c(C)ccc3C)C2=O)cc1	6.3µM*	-5	-26%	17%	2	6%
CCC(C(=O)N1CCN(c2ccccc2OC)CC1)c1ccccc1 (stereo not given)	40µM*	nt	-8%	?	19	-1%
SMILES	ALDH1A1 inh	IMPase cell inh	HPGD block	Lamin A splicing	PNC inhibitor	KinaseGlo FLuc
COc1ccc(NC(=S)N(CCc2c(C)[nH]c3ccccc23)Cc2cccnc2)cc1	-5%	nt	-13%	?	61	-1%
CCCCCCC1=Cc2cc(OC)c(OC)cc2C(C(C(C)=O)C(=O)OC)O1 (stereo not given)	10%[13.5 µM]	nt	nt	nt	nt	nt
CC(C)=NO[C@@H](C)c1cn([C@H](CO)Cc2ccccc2)nn1	14%[13.5 µM]	nt	nt	nt	nt	nt
Oc1c(N=NC(=S)Nc2ccccc2F)c2ccccc2n1Cc1ccccc1F	20µM*	nt	nt	nt	nt	nt
COc1ccc2c(c1OC)C(=O)OC2Nc1nc(-c2ccc(-c3ccccc3)cc2)cs1 (stereo not given)	?	nt	?	-13%	-123*	0%
O=C(O)COc1ccc(Br)cc1/C=N/O	3%	-11	-14%	1%	-10	1%
CC1=C(CC[C@H](C)CO)O[C@@H]2C[C@@H]3[C@H]4CC[C@H]5C[C@@H](O)CC[C@]5(C)[C@@H]4CC(=O)[C@@]3(C)[C@@H]12	-10%[13.5 µM]	nt	-3%	nt	nt	-3%[7.66 µM]
O=C(/C=C/c1cccc([N+](=O)[O-])c1)NC(=S)Nc1ccc(CN2CCOCC2)cc1	3.2µM*	nt	-12%	-23%	?	6%
Cc1ccccc1C(=O)Nc1sc2c(c1C(=O)N1CCCCC1)CCC(C)C2 (stereo not given)	nt	1	nt	nt	nt	nt
COc1ccc(C)cc1-n1nnnc1SCC(=O)Nc1cc(C)on1	2µM*	2	-4%	-10%	-23	7%
CCOC(=O)c1sc(NC(=O)C2CC2)nc1C	4%	6	-9%	7%	-13	-3%
O=C(CSc1nc2ccsc2c(=O)n1Cc1ccc(C(=O)O)cc1)NCc1ccco1	6%	nt	20µM*	0%	-113*	2%
CCN1CCN(Cc2c(O)ccc3c(C)c(-c4ccccc4)c(=O)oc23)CC1	nt	nt	nt	0%[46 µM]	nt	nt
CCN(Cc1ccccc1)Cc1c(O)ccc2c(=O)c(-c3ccc(Cl)cc3)coc12	nt	-7	nt	nt	nt	nt
CCOc1ccccc1N1CCN(C2=C(NS(=O)(=O)c3cccs3)C(=O)c3ccccc3C2=O)CC1	10µM*	23	-17%	-7%	11	-27%
O=C(NC1CCS(=O)(=O)C1)c1ccc(S(=O)(=O)N2CCCCC2)cc1 (stereo not given)	25µM*	nt	nt	nt	nt	1%
Cc1cccc(N2CCN(C(=O)c3cnn(-c4ccccc4Cl)c3C3CCN(C(=O)OC(C)(C)C)CC3)CC2C)c1 (stereo not given)	nt	nt	nt	-3%[46 µM]	nt	nt
Cc1cccc(NC(=O)c2ccc([N+](=O)[O-])s2)c1C	0.89µM*	-2	-11%	?	?	2%
COc1ccccc1Nc1ncccc1C(=O)O	9%	7	-6%	7%	-100*	-2%
N#C/C(=C\c1c(N2CCCCC2)nc2ccccn2c1=O)C(=O)NC1CCS(=O)(=O)C1 (stereo not given)	?	nt	?	-2%	0	-3%
NN/C(=C\[N+](=O)[O-])Nc1ccc(Cl)cc1	28µM*	nt	nt	?	nt	6%
O=C(CNc1ccccc1)N/N=C/c1c[nH]c2ccccc12	-3%	?	0.13µM*	-14%	-119*	3%
Cc1nnc(SCCn2c(Br)nc3c2c(=O)[nH]c(=O)n3C)s1	7.9µM*	9	-14%	1%	-27	0%
N#C/C(=C\c1ccc(F)cc1)C(=O)NCC1CCCO1 (stereo not given)	nt	-8	nt	nt	nt	nt
Cn1c(-c2ccc(F)cc2)cnc1NCc1ccccc1	?	0	-30%	-18%	?	-1%
O=C(CSc1nc2ccccc2c(=O)n1Cc1ccccc1)NCc1ccco1	?	-20	-23%	0%	54	-1%
COc1ccc(C(NC(=O)c2ccc(F)cc2)c2ccccc2)cc1 (stereo not given)	22µM*	1	nt	-10%	4	nt
CC(C)CC(=O)NS(=O)(=O)c1ccc(N)cc1	10µM*	7	-2%	-7%	?	-1%

Source: PubChem (National Center for Advancing Translational Sciences (NCATS))
